Test results: PubChem BioAssay (Tox21)
Inconclusive results are not listed. Where a call stands in place of a potency, no number is given. A number with no mark means an inactive call. Active and inactive are the calls of the source. Unless noted, calls come from the whole dose curve; as a rule, active = well fitted curve in the direction sought with a large enough effect in the repeat runs; inconclusive = weak or mixed curves; inactive = no such curve, though single readings can be large; an effect the other way counts as inactive or inconclusive.

Tests used:
[1] = biological target: Aryl hydrocarbon receptor (Homo sapiens) (UniProt P35869); test: qHTS assay to identify small molecule that activate the aryl hydrocarbon receptor (AhR) signaling pathway (AID 743085);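 note: HG2L7.5c1 human HepG2 liver cells with stably integrated DRE-driven firefly reporter; series mostly up to about 70 µM; nearly all actives have a fitted effect of over 15% in size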
Chain of Aryl hydrocarbon receptor (Homo sapiens) (P35869 whole entry, looked up): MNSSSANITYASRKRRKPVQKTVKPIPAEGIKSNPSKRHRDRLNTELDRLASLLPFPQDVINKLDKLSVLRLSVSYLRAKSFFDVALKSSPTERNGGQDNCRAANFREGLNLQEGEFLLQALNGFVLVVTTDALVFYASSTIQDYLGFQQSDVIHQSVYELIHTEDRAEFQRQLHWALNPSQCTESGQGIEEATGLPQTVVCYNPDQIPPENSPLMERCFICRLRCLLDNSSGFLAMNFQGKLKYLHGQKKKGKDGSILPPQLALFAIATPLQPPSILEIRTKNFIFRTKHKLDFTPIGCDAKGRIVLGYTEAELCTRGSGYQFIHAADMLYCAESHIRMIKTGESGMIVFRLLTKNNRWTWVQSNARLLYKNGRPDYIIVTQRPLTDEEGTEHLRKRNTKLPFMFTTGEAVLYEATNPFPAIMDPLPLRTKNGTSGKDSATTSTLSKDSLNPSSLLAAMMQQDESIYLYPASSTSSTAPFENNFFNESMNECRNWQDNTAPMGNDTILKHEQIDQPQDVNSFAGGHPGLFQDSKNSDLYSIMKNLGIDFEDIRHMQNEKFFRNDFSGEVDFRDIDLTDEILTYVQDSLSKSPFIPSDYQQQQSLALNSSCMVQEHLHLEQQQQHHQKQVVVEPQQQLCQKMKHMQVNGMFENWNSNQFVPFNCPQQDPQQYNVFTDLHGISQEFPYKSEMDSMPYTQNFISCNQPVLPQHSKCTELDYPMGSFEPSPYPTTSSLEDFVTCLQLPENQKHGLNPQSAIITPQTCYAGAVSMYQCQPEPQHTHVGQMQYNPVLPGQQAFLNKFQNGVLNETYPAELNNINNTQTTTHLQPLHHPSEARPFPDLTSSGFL
Method in brief: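 Luminescence (ONE-Glo) from a dioxin-responsive-element luciferase reporter in HG2L7.5c1 HepG2 cells after 24 hr compound exposure at 37C; viability measured by CellTiter-Fluor fluorescence beforehand.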

[2] = qHTS assay to identify small molecule that activate the aryl hydrocarbon receptor (AhR) signaling pathway - cell viability counter screen (AID 743086); note: nearly all actives have a fitted effect of over 45% in size; note: potency is the fitted concentration of half-maximal effect
Method in brief: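 HepG2-AhR-luc (HG2L7.5c1) cells, 4000/well, treated 24 h at 37 C with compound; viability measured as CellTiter-Fluor fluorescence after 30 min in the same wells as the luciferase read.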

[3] = biological target: Peroxisome proliferator-activated receptor gamma (Homo sapiens) (UniProt P37231); test: qHTS assay to identify small molecule agonists of the peroxisome proliferator-activated receptor gamma (PPARg) signaling pathway (AID 743094; active = well fitted activation curve with a large enough effect in the signal ratio in the repeat runs, not every such curve was filed as active; the % refers to the signal ratio)
Chain of Peroxisome proliferator-activated receptor gamma (Homo sapiens) (P37231 whole entry, looked up): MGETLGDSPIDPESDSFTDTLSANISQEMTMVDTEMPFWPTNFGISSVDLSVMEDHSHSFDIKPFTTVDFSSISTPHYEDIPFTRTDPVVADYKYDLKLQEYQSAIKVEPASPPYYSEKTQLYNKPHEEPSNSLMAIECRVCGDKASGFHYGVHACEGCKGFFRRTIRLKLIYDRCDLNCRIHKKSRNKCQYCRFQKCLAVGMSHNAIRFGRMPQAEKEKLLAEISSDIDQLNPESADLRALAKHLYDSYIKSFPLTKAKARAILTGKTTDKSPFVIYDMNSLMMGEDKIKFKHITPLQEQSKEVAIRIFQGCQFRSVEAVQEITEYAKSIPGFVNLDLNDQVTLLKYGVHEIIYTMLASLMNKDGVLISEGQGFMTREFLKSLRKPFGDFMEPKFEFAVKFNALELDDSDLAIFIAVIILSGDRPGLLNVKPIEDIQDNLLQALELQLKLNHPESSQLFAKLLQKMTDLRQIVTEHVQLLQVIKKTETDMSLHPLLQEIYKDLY
Method in brief: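 Cells from the PPARg UAS-bla HEK293H line are plated and incubated 5 h at 37C. Compounds in DMSO are pinned in and left 17 h at 37C. LiveBLAzer B/G substrate is then added for 1 h at room temperature before fluorescence is measured.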

[4] = qHTS assay to identify small molecule antagonists of the peroxisome proliferator-activated receptor gamma (PPARg) signaling pathway - cell viability counter screen (AID 743194); note: nearly all actives have a fitted effect of over 55% in size
Method in brief: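 Cytotoxicity counter screen in PPARg-bla HEK293H cells, same wells as reporter assay. Compounds plus 50 nM rosiglitazone (final) for 17 h at 37 C, then viability read by CellTiter-Glo luminescence.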

[5] = qHTS assay for small molecule agonists of the antioxidant response element (ARE) signaling pathway (AID 743202; active = well fitted activation curve with a large enough effect in the signal ratio in the repeat runs, not every such curve was filed as active; the % refers to the signal ratio; note: potency is the fitted concentration of half-maximal effect)
Method in brief: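 HepG2 ARE-bla reporter line, 2,000 cells/well; 5 h preincubation 37 C/5% CO2; compound (DMSO) 16 h 37 C; B/G FRET substrate 2 h RT; fluorescence intensity.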

[6] = qHTS assay for small molecule agonists of the antioxidant response element (ARE) signaling pathway - cell viability counter screen (AID 743203; calls by dose curve; note: nearly all actives have a fitted effect of over 55% in size)
Method in brief: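 Cytotoxicity was tested in parallel with the ARE reporter screen. ARE-bla HepG2 cells were exposed to compounds for 16 hrs, and viability was taken from CellTiter-Glo luminescence.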

[7] = qHTS assay for small molecule activators of the heat shock response signaling pathway - cell viability counter screen (AID 743209); note: nearly all actives have a fitted effect of over 50% in size
Method in brief: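 Cytotoxicity counter screen run in parallel with the HSE beta-lactamase reporter, using the same wells. HeLa HSE-bla cells received compound for 5 h at 37 C; ATP-based CellTiter-Glo luminescence was measured after 30 min at room temperature.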

[8] = qHTS assay for small molecule activators of the heat shock response signaling pathway (AID 743210; active = well fitted activation curve with a large enough effect in the signal ratio in the repeat runs, with a control signal flat, not every such curve was filed as active; the % refers to the signal ratio;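 note: HeLa cells with beta-lactamase reporter driven by heat shock elements; series mostly up to about 63 µM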)
Method in brief: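 Beta-lactamase reporter read-out: FRET substrate fluorescence after 2.5 h at RT, following 5 h compound treatment at 37 C of HeLa cells carrying HSE-driven bla reporter; quantitative HTS format.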

[9] = biological target: Peroxisome proliferator-activated receptor delta (Homo sapiens) (UniProt Q03181); test: qHTS assay to identify small molecule agonists of the peroxisome proliferator-activated receptor delta (PPARd) signaling pathway (AID 743212; calls by dose curve)
Chain of Peroxisome proliferator-activated receptor delta (Homo sapiens) (Q03181 whole entry, looked up): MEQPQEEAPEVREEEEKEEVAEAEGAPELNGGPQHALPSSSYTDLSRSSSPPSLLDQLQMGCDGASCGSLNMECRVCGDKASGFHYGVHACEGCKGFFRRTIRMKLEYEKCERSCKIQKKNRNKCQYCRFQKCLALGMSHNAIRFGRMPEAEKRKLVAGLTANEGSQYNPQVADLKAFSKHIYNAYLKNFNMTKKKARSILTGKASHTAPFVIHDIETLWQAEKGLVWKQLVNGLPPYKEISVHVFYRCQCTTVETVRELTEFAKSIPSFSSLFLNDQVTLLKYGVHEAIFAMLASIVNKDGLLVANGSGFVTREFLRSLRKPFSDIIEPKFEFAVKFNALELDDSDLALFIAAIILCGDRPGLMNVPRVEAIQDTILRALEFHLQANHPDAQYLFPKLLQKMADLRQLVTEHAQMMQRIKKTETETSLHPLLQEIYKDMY
Method in brief: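 Read-out: beta-lactamase FRET fluorescence after 2 h room-temperature incubation with LiveBLAzer B/G substrate. Cells were HEK293H carrying a UAS-bla reporter for PPARd, treated at 37 C with DMSO-dissolved compounds.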

[10] = qHTS assay to identify small molecule antagonists of the peroxisome proliferator-activated receptor delta (PPARd) signaling pathway - cell viability counter screen (AID 743213); note: nearly all actives have a fitted effect of over 50% in size
Method in brief: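 CellTiter-Glo was added to PPARd-bla HEK293H wells following 17 h compound treatment in the presence of 300 nM L165041. Luminescence was recorded after 30 min at room temperature.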

[11] = biological target: Peroxisome proliferator-activated receptor delta (Homo sapiens) (UniProt Q03181); test: qHTS assay to identify small molecule antagonists of the peroxisome proliferator-activated receptor delta (PPARd) signaling pathway (AID 743215; active = well fitted inhibition curve with a large enough effect in the signal ratio in the repeat runs, not every such curve was filed as active; the % refers to the signal ratio;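 note: cells stimulated with agonist L165041 at 300 nM final during compound exposure; series mostly up to about 62 µM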)
Method in brief: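 Cells: HEK293H with a UAS-driven beta-lactamase reporter responsive to PPARd. Compounds were co-added with L165041 (300 nM, final) and incubated 17 h at 37 C before a 2 h room-temperature FRET substrate step and fluorescence reading.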

[12] = qHTS assay to identify small molecule agonists of the farnesoid-X-receptor (FXR) signaling pathway - cell viability counter screen (AID 743218); note: nearly all actives have a fitted effect of over 45% in size; note: potency is the fitted concentration of half-maximal effect
Method in brief: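 Cells were seeded, left 5 h at 37 C and 5% CO2, then dosed with compound in DMSO for 16 h. After the beta-lactamase FRET read, CellTiter-Glo was added and luminescence measured 30 min later.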

[13] = qHTS assay to identify small molecule antagonists of the farnesoid-X-receptor (FXR) signaling pathway - cell viability counter screen (AID 743221; active = well fitted cell-killing curve with a large enough effect in the repeat runs, not every such curve was filed as active; note: nearly all actives have a fitted effect of over 50% in size; note: potency is the fitted concentration of half-maximal effect)
Method in brief: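 Cytotoxicity counter screen run in the FXR-bla reporter wells: HEK 293T cells exposed to compound with 50 uM (final) chenodeoxycholic acid for 16 h, 37 C, then viability measured by CellTiter-Glo luminescence after 30 min, room temperature.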

[14] = biological target: Vitamin D3 receptor (Homo sapiens) (UniProt P11473); test: qHTS assay to identify small molecule agonists of the vitamin D receptor (VDR) signaling pathway (AID 743222; calls by dose curve)
Chain of Vitamin D3 receptor (Homo sapiens) (P11473 whole entry, looked up): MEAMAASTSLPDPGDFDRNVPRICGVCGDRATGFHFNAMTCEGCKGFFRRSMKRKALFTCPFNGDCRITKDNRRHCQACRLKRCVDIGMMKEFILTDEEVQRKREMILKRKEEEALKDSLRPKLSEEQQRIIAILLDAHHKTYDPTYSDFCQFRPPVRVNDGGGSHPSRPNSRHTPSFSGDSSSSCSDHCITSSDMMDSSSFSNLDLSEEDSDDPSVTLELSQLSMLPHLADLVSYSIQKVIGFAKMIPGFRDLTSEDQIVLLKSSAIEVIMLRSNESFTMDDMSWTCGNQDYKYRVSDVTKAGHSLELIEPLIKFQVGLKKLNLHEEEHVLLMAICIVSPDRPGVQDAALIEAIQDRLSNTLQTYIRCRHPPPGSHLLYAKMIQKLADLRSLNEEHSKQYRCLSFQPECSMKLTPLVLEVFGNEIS
Method in brief: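 Cells carrying a VDR-driven beta-lactamase reporter are seeded at 2,000 per well and rested 4 h. Compounds in DMSO are added for 16 h at 37C, and FRET substrate fluorescence is measured after 2 h at room temperature.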

[15] = biological target: Vitamin D3 receptor (Homo sapiens) (UniProt P11473); test: qHTS assay to identify small molecule antagonists of the vitamin D receptor (VDR) signaling pathway (AID 743223; active = well fitted inhibition curve with a large enough effect in the signal ratio in the repeat runs, not every such curve was filed as active; the % refers to the signal ratio)
Method in brief: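 Antagonist mode: compound added to VDR-bla cells alongside agonist 1alpha,25-dihydroxyvitamin D3 (3 nM final), incubation 16 h at 37C. Read-out is LiveBLAzer FRET fluorescence, 2 h at room temperature.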

[16] = qHTS assay to identify small molecule agonists of the vitamin D receptor (VDR) signaling pathway - cell viability counter screen (AID 743224); note: series mostly up to about 63 µM; nearly all actives have a fitted effect of over 50% in size
Method in brief: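 Cells: VDR-bla, 2,000/well, settled 4 h. Treatment: compounds in DMSO, 16 h, 37C/5% CO2. Readout: CellTiter-Glo luminescence after 30 min RT.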

[17] = qHTS assay to identify small molecule agonists of the peroxisome proliferator-activated receptor delta (PPARd) signaling pathway - cell viability counter screen (AID 743211); note: nearly all actives have a fitted effect of over 55% in size; note: potency is the fitted concentration of half-maximal effect
Method in brief: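 Viability was measured as CellTiter-Glo luminescence (30 min, room temperature) in the same wells as the beta-lactamase readout. GeneBLAzer PPARd UAS-bla HEK293H cells received compound after 5 h plating and were incubated 17 h at 37 C.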

[18] = biological target: Bile acid receptor (Homo sapiens) (UniProt Q96RI1); test: qHTS assay to identify small molecule agonists of the farnesoid-X-receptor (FXR) signaling pathway (AID 743220; active = well fitted activation curve with a large enough effect in the signal ratio in the repeat runs, not every such curve was filed as active; the % refers to the signal ratio)
Chain of Bile acid receptor (Homo sapiens) (Q96RI1 whole entry, looked up): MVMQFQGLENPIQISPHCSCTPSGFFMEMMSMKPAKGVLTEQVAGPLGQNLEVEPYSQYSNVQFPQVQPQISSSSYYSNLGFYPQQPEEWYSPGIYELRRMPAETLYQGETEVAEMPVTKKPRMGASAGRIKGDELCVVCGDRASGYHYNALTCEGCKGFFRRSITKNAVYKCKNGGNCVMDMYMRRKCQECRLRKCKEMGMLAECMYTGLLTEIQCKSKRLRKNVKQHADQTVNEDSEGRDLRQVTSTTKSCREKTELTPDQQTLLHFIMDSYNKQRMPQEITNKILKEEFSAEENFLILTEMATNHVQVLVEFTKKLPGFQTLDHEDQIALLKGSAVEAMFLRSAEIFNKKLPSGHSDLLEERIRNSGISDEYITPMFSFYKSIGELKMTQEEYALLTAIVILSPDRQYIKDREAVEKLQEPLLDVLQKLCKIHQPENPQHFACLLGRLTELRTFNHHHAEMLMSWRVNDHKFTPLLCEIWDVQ
Method in brief: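 FXR-UAS-bla HEK 293T cells carrying a UAS-driven beta-lactamase reporter were plated for 5 h at 37C/5% CO2, then exposed to DMSO-dissolved Tox21 10K compounds for 16 h at 37C. A LiveBLAzer B/G FRET substrate was loaded for 2 h at room temperature before fluorescence reading.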

[19] = biological target: Peroxisome proliferator-activated receptor gamma (Homo sapiens) (UniProt P37231); test: qHTS assay to identify small molecule antagonists of the peroxisome proliferator-activated receptor gamma (PPARg) signaling pathway (AID 743191; calls by dose curve; note: series mostly up to about 63 µM; nearly all actives have a fitted effect of over 30% in size)
Method in brief: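 GeneBLAzer PPARg UAS-bla HEK293H cells, 5 h post-plating, exposed to compounds 17 h at 37C. LiveBLAzer B/G FRET substrate added for 1 h at room temperature; beta-lactamase reporter read by fluorescence intensity.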

[20] = biological target: Bile acid receptor (Homo sapiens) (UniProt Q96RI1); test: qHTS assay to identify small molecule antagonists of the farnesoid-X-receptor (FXR) signaling pathway (AID 743217; active = well fitted inhibition curve with a large enough effect in the signal ratio in the repeat runs, not every such curve was filed as active; the % refers to the signal ratio)
Method in brief: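 Cells carrying a UAS-driven beta-lactamase reporter (GeneBLAzer FXR-UAS-bla HEK 293T) were plated and rested 5 h at 37 °C. Compounds in DMSO were added alongside chenodeoxycholic acid agonist at 50 uM final and left 16 h at 37 °C before FRET substrate readout.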

## CC(C)(C)OCC1CO1 (stereo not given)
[1]
  Potency: inactive
[2]
  Potency: inactive
[3]
  Potency: inactive
[4]
  Potency: inactive
[5]
  Potency: inactive
[6]
  Potency: inactive
[7]
  Potency: inactive
[8]
  Potency: inactive
[9]
  Potency: inactive
[10]
  Potency: inactive
[11]
  Potency: inactive
[12]
  Potency: inactive
[13]
  Potency: inactive
[14]
  Potency: inactive
[15]
  outcome: inactive
[16]
  Potency: inactive

## CO[C@@H]1[C@H](OC(=O)/C=C/C=C/C=C/C=C/C(=O)O)CC[C@]2(CO2)[C@H]1[C@@]1(C)O[C@@H]1CC=C(C)C
[1]
  Potency: inactive
[2]
  Potency: inactive
[3]
  Potency: inactive
[4]
  Potency: inactive
[5]
  Potency: 24.3 µM (active)
[6]
  Potency: inactive
[7]
  Potency: inactive
[9]
  Potency: inactive
[10]
  Potency: inactive
[11]
  Potency: inactive
[12]
  Potency: 1.95 µM (active)
[14]
  Potency: inactive
[15]
  outcome: inactive
[16]
  Potency: inactive

## CC1=CC[C@H](C(C)C)C=C1
[1]
  Potency: inactive
[2]
  Potency: inactive
[3]
  Potency: inactive
[4]
  Potency: inactive
[5]
  Potency: 54.5 µM (active)
[6]
  Potency: inactive
[7]
  Potency: inactive
[10]
  Potency: inactive
[12]
  Potency: inactive
[13]
  Potency: 49 µM (active)
[16]
  Potency: inactive

## CC[N+](C)(CC)CCOC(=O)C(O)(c1ccccc1)C1CCCCC1 (stereo not given)
[1]
  Potency: inactive
[2]
  Potency: inactive
[3]
  Potency: inactive
[4]
  Potency: inactive
[5]
  Potency: inactive
[6]
  Potency: inactive
[7]
  Potency: inactive
[8]
  Potency: inactive
[17]
  Potency: inactive
[10]
  Potency: inactive
[12]
  Potency: inactive
[13]
  Potency: inactive
[14]
  Potency: inactive
[15]
  outcome: inactive
[16]
  Potency: inactive

## O=CC1CC=CCC1 (stereo not given)
[1]
  Potency: inactive
[2]
  Potency: inactive
[3]
  Potency: inactive
[4]
  Potency: inactive
[5]
  Potency: inactive
[6]
  Potency: inactive
[7]
  Potency: inactive
[8]
  Potency: inactive
[17]
  Potency: inactive
[9]
  Potency: inactive
[10]
  Potency: inactive
[11]
  Potency: inactive
[12]
  Potency: inactive
[18]
  Potency: inactive
[13]
  Potency: inactive
[14]
  Potency: inactive
[15]
  outcome: inactive
[16]
  Potency: inactive

## CCOC(=O)c1cccnc1
[1]
  Potency: inactive
[2]
  Potency: inactive
[3]
  Potency: inactive
[4]
  Potency: inactive
[5]
  Potency: inactive
[6]
  Potency: inactive
[8]
  Potency: inactive
[9]
  Potency: inactive
[10]
  Potency: inactive
[11]
  Potency: inactive
[12]
  Potency: inactive
[13]
  Potency: inactive
[16]
  Potency: inactive

## NCC(=O)O
[1]
  Potency: inactive
[2]
  Potency: inactive
[3]
  Potency: inactive
[19]
  Potency: inactive
[5]
  Potency: inactive
[6]
  Potency: inactive
[7]
  Potency: inactive
[8]
  Potency: inactive
[17]
  Potency: inactive
[9]
  Potency: inactive
[10]
  Potency: inactive
[11]
  Potency: inactive
[13]
  Potency: inactive
[14]
  Potency: inactive
[15]
  outcome: inactive
[16]
  Potency: inactive

## CCCCCCCN
[1]
  Potency: inactive
[2]
  Potency: inactive
[3]
  Potency: inactive
[4]
  Potency: inactive
[5]
  Potency: inactive
[6]
  Potency: inactive
[17]
  Potency: inactive
[9]
  Potency: inactive
[10]
  Potency: inactive
[12]
  Potency: inactive
[13]
  Potency: inactive
[14]
  Potency: inactive
[15]
  outcome: inactive
[16]
  Potency: inactive

## CN1CCC(=C2c3ccccc3Sc3ccccc32)CC1
[1]
  Potency: inactive
[2]
  Potency: 29.8 µM (active)
[3]
  Potency: inactive
[19]
  Potency: inactive
[5]
  Potency: inactive
[7]
  Potency: inactive
[17]
  Potency: 26.6 µM (active)
[9]
  Potency: inactive
[11]
  Potency: inactive
[20]
  Potency: inactive
[14]
  Potency: inactive
[15]
  outcome: inactive
[16]
  Potency: inactive
